A selection: hits, their analogues and other compounds. The true share with any hit is near 11%.
NPR1 antag – human Npr1 receptor antagonism. P16066. HEK293 hNpr1 GloSensor cGMP, ANP-stimulated luminescence. Potency, µM (top dose mostly 46.3 µM), without a hit: at the top dose activity change, negative = inhibition, actives largely listed as inhibitors. 76,000 tested, 1.6% active. AID 1347048; calls by dose curve; also: nearly all actives have a fitted effect of over 60% in size
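HEK293 cells stably expressing human Npr1 and cGMP GloSensor pGS-40F, loaded 2 h with 2% GloSensor reagent, given compound 30 min at room temperature. Luminescence read before and 20 min after 0.1 nM hNppA.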
NIH3T3 tox – NIH 3T3 cell cytotoxicity; NIH 3T3 viability, CellTiter-Glo ATP luminescence, 48-72 h; Potency, µM (highest dose often 96.7 µM), for inactives: at the top dose activity change, negative = cytotoxicity, most hits filed as inhibitors; 94,000 tested, 4.3% active; AID 1345082; also: nearly all actives have a fitted effect of over 55% in size
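Cytotoxicity is measured as loss of cellular ATP: NIH 3T3 cells (400/well) are exposed to compound for 48 or 72 hr at 37 °C, then CellTiter-Glo luminescence is imaged after 10 min at room temperature.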
HEK cytotox – kills HEK 293 cells. HEK 293 viability, ATP luminescence (CellTiter-Glo), 48-72 h. Potency, µM (highest dose often 115 µM), for inactives: at the top dose activity change, negative = cytotoxicity, usual class: inhibitors. 94,000 tested, 6.6% active. AID 1345083; also: nearly all actives have a fitted effect of over 60% in size
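Cytotoxicity was scored by loss of ATP-coupled luminescence (CellTiter-Glo) in HEK 293 cells. Compound treatment ran 48 or 72 hr at 37 degree Celsius, 5% CO2, 95% humidity.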
FLuc inh – inhibitors of firefly (Photinus pyralis) luciferase; P08659; purified P. pyralis luciferase, luminescence, biochemical; Potency, µM (highest dose often 115 µM), most hits filed as inhibitors; 76,000 tested, 2.5% active; AID 1347043; also: nearly all actives have a fitted effect of over 65% in size
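Luminescence read by CCD imaging after purified firefly luciferase (10nM final) was added to substrate buffer holding 10uM D-luciferin and 10uM ATP, pH 7.5, pre-dosed with compound.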
* hit, by the source's call; i = inactive; ? = inconclusive; . = not tested or not shown; ! = not confirmed by another sample; [ ] = dose if it differs, or a comment. Unless noted, calls follow the shape of the dose curve; as a rule, active = well fitted curve in the direction sought with a large enough effect; inconclusive = small, poorly fitted or top-dose-only effect, or another doubt; inactive = no such curve, though single readings can be large; an effect the other way counts as inactive or inconclusive. % is scaled to controls: 0 for no effect and ±100 for the full control effect; potency is read from the fitted curve at half-maximal effect.

SMILES | NPR1 antag | NIH3T3 tox | HEK cytotox | FLuc inh
OC(c1ccccc1)c1nc(Nc2ccc(C(F)(F)F)cc2)n[nH]1 (stereo not drawn) | -16.0%[70.6 µM] | ? | ? | i
Cc1ccccc1OCC(=O)N1CCc2c(nc3cc(-c4ccccc4Cl)[nH]n3c2=O)C1 | -13.5% | ? | ? | i
O=C(NCc1nnc2n1C(C(=O)O)CC2)c1ccccc1 (stereo not drawn) | . | -9.0%[138 µM] | -16.1%[172 µM] | .
COCCNC(=O)C[C@@H]1c2nc(NC(=O)c3cccc(F)c3)sc2C[C@@H]2[C@](C)(CO)[C@H](O)CC[C@]21C | 1.2% | ? | -13.3% | i
COc1ccccc1CN1CCNc2cnc(Nc3ccccc3)cc2C1 | -0.9%[70.6 µM] | ? | 89.1µM* | i
COc1ccc(-c2noc([C@@H](C)NCc3ccc(C#N)cc3)c2C(=O)O)cc1 | 3.6%[70.6 µM] | -4.9%[174 µM] | -3.5%[172 µM] | i
CN1CC(=O)N(c2ccccc2F)Cc2c(NCCc3ccc(Cl)cc3)ncnc21 | -15.0% | 39.8µM* | 44.7µM* | i
CC(C)CNc1ccc2c(n1)C(C)(C(=O)Nc1ccncc1)CN(Cc1ccccc1)C2 (stereo not drawn) | -16.2%[70.6 µM] | 22.4µM* | 31.6µM* | i
CO[C@H]1[C@H](NC(=O)c2ccc3c(c2)OCO3)c2ccccc2C12CCNCC2 | 0.7% | -20.1% | -12.6% | i
CCN1c2cc(C(=O)Nc3cccc(OC)c3)ccc2C(=O)N2CCCCCC21 (stereo not drawn) | -6.6% | ? | 31.6µM* | i
O=C1NCc2ccccc2CC12CCN(Cc1cc(O)cc(O)c1)C2 (stereo not drawn) | . | i | 4.4% | .
COc1cc(Nc2nc(-c3ccccc3F)no2)cc(OC)c1OC | -12.6% | ? | 31.6µM* | ?
Cc1cc(C)cc(C(=O)N2CCCN(c3cc(-c4ccc(Cl)cc4)[nH]n3)CC2)c1 | -27.2% | ? | 44.7µM* | i
Cc1ccc(-c2noc([C@@H]3C[C@@H](O)CN3CC3CC3)n2)cc1F | -5.0%[70.6 µM] | ? | ? | 50.1µM*
c1cc(-c2cc3c(ccn3Cc3ccncc3)c(N3CCOCC3)n2)c2cn[nH]c2c1 | -17.7%[70.6 µM] | 14.1µM* | 89.1µM* | i
CN1C(=O)C(CC(=O)N2CCCC2)=C2CCCCC21 (stereo not drawn) | -13.9% | -5.6% | 3.4% | i
O=C1CCN(C(=O)C2CCOCC2)CCCC(c2nc(-c3ccccc3)no2)CCN1 (stereo not drawn) | 3.4% | 3.0% | i | i
Cc1ccc(C(=O)N2CCC3(CC2)CC(c2cccc(C(F)(F)F)c2)=NO3)cc1 | -25.7% | ? | 44.7µM*! | i
Cc1nc(C2CC(O)C2)cc(N2CCN(C(=O)c3cccs3)CC2)n1 (stereo not drawn) | 3.5% | -27.4% | -16.9% | i
COCc1ccc2c(c1)c(OC(C)(C)C(=O)NCCN(C)C)nn2Cc1ccccc1 | -2.9%[70.6 µM] | 89.1µM* | -26.6%[172 µM] | i
COc1ccc(-c2ccc3ncc(Nc4ccc(C(N)=O)cc4)n3n2)cn1 | -1.8%[70.6 µM] | ? | ? | i
O=C(C1CCOCC1)N1CC(Oc2cccc(-c3nc(-c4ccccc4)no3)c2)C1 | 4.3% | ? | ? | 17.8µM*
Cc1cccc(-c2noc([C@@H]3Cc4nc[nH]c4CN3Cc3cccc(C#N)c3)n2)c1 | -6.2%[70.6 µM] | ? | ? | i
Cc1cnc(C2CC2)n1C1CCCN(C(=O)CC(C)C)C1 (stereo not drawn) | -0.3% | -3.6% | ? | i
Cc1ccccc1-c1[nH]nc2ncc(-c3cnn(C)c3)nc12 | 1.3%[70.6 µM] | ? | ? | i
SMILES | NPR1 antag | NIH3T3 tox | HEK cytotox | FLuc inh
O=C1NC2(CCCN(C(=O)c3ccccc3)C2)COc2ccccc21 (stereo not drawn) | 1.1% | ? | ? | i
CN(Cc1cccnc1)c1ccc2ncc(Nc3ccc(F)cc3)n2n1 | ? | ? | 79.4µM* | i
CC(C)c1noc([C@@H]2Cc3nc[nH]c3CN2Cc2ccc(F)cc2)n1 | -15.2%[70.6 µM] | ? | ? | i
COc1cccc(C(=O)NC2CCN(c3nccc(Nc4ccccc4Cl)n3)CC2)c1 | . | 35.5µM* | ? | .
CCCCn1c(CNC(=O)OC(C)(C)C)nc2cccnc21 | -5.0%[70.6 µM] | ? | ? | i
CC1(C)[C@H]2CC[C@@H](CNC(=O)c3cccc(Cl)c3)[C@@H]1C2 | 2.0%[70.6 µM] | ? | 79.4µM* | i
COCc1ccc2c(c1)c(OC(C)(C)C(=O)NC1CCOCC1)nn2Cc1cccnc1 | -2.9%[70.6 µM] | ? | i | i

Source: PubChem (National Center for Advancing Translational Sciences (NCATS))
